From paper PMC5540273 (PLoS ONE, 2017)

tested on: T1, LZK; details: concentration: 1 μM, replicates: in singlicate; n = 1
T1 construct: gene MAP3K13
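Note: KINOMEscan kinase panel screen.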

Row | SMILES | %Inh [%]
1 | COC(=O)c1c(-c2ccccc2)c2cc(Br)ccc2c(=O)n1Cc1ccc(S(C)(=O)=O)cc1 | 33
2 | Cc1nnc(-c2ccc(C)c(-c3ccc(C(=O)O)cc3)c2)o1 [GW608005] | 0
3 | COc1cc2nccc(Nc3ccc(OCc4ccc(NC(C)=O)cc4)cc3)c2cc1OC.Cl [GW440135] | 24
4 | Cc1nc(N(C)[C@H]2CN(C(=O)CC#N)CC[C@H]2C)c2cc[nH]c2n1 | 0
5 | Nc1nc(N)c2nc(-c3ccccc3)[nH]c2n1 [SKF-12778] | 0
6 | Cl.c1ccc(Cn2cnc3cc(Nc4ncnc5ccccc45)ccc32)cc1 [GW272142] | 22
7 | COC(=O)c1c(-c2ccccc2)c2cc(Br)ccc2c(=O)n1Cc1ccc(NC(=O)CCC(=O)O)cc1 | 4
8 | O=C(Nc1ccc2c(c1)OCO2)NC1CCN(c2ccnc(NCc3ccc(F)cc3)n2)CC1 [GSK1379859] | 0
9 | Cc1ccccc1COc1cc(-n2cnc3cc(Cl)ccc32)sc1C(N)=O [GW813349] | 0
10 | Nc1n[nH]c2ncc(-c3ccccc3)cc12 [SB-517081] | 0
11 | COc1ccc(-c2coc3ccc(-c4nnc(SCc5cccc(C#N)c5)o4)cc23)cc1 | 9
12 | Cc1cccc(-c2nc(Nc3ccc4c(cnn4C)c3)c3ccccc3n2)n1 [GW876731] | 0
13 | CN(C)c1cc(-c2ccc3c(N)n[nH]c3c2)nc(N)n1 [GSK2219329] | 10
14 | COc1cc2ncn(-c3cc(OCCCc4ccccc4)c(C(N)=O)s3)c2cc1OC [GSK205189] | 0
15 | CCC(=O)c1c(-c2ccccc2)c2cc(Cl)ccc2c(=O)n1Cc1cc(S(C)(=O)=O)n(CCC(C)(C)O)n1 | 13
16 | COc1cccc(C2=C(Nc3cccc(C(=O)O)c3)C(=O)NC2=O)c1 [SB-390770] | 0
17 | CCc1nc(-c2cccc(C)c2)c(-c2ccncc2)s1 | 0
18 | CCC(=O)c1c(-c2ccccc2)c2cc(Cl)ccc2c(=O)n1Cc1cc(C(=O)NC2CC2)n(C)n1 | 31

Row | SMILES | %Inh [%]
19 | CCS(=O)(=O)c1ccc(OC)c(Nc2ncc(-c3ccc(F)cc3)o2)c1.Cl [GW591947] | 0
20 | COc1cccc(C2=C(N(C)c3ccccc3)C(=O)NC2=O)c1 [SB-334865] | 32
21 | CCCC(=O)Nc1n[nH]c2ncc(-c3cccc4ccccc34)cc12 [SB-642057] | 0
22 | C[C@@H]1CC[C@H](C(=O)NC2CCCCC2)CN1c1cc(-c2ccc3c(N)n[nH]c3c2)nc(N)n1 [GSK2291363] | 0
23 | COc1cc(Nc2nccc(N3CCC(NC(=O)C(C)c4ccc(Cl)cc4)C3)n2)cc(OC)c1OC (stereo not drawn) [GSK1379757] | 0
24 | O=C(Nc1n[nH]c2nc(-c3ccccc3)c(Cl)cc12)C1CC1 [SB-734909] | 0
25 | CN1C(=O)C(Nc2ccccc2)=C(c2ccccc2)C1=O [SB-300079] | 0
26 | CCn1c(-c2nonc2N)nc2ccccc21 [SB-693162/GW549034] | 55
27 | Nc1nc(-c2ccccc2F)c(-c2ccnc3ccccc23)s1 [GW560459] | 30
28 | Cc1ccc(Oc2ccc(Nc3ncnc4cc[nH]c34)cc2C)cn1 | 40
29 | O=C(NCc1cccs1)c1cc(C(=O)c2c(Cl)cccc2Cl)c[nH]1 [GW823670] | 0
30 | COc1ccc(-c2cc3c(C)nc(N)nc3n([C@H]3CC[C@H](O)CC3)c2=O)cn1 | 0
31 | COc1cc2ncn(-c3cc(OCc4ccncc4Br)c(C(N)=O)s3)c2cc1OC [GW854278] | 0
32 | Cc1cc(Nc2nc(-c3cccc(C)n3)nc3ccccc23)ccn1 [GW872411] | 0
33 | COc1ccc(CNC(=O)NC2CCN(c3ccnc(Nc4ccc(F)cc4)n3)C2)cc1 (stereo not drawn) [GSK1379706] | 71
34 | COc1cc(Nc2nccc(N3CCC(NC(=O)C4COc5ccccc5O4)C3)n2)cc(OC)c1OC (stereo not drawn) [GSK1379761] | 58
35 | COc1cccc(-n2cnc3c(N)ncnc32)c1 [SKF-97416] | 33
36 | CCC(=O)c1c(-c2ccccc2)c2cc(Cl)ccc2c(=O)n1Cc1cc(S(C)(=O)=O)n(CC(F)F)n1 | 0

tested on: MAK; details: concentration: 1 μM, replicates: in singlicate; n = 1

Row | SMILES | %Inh [%]
37 | COC(=O)c1c(-c2ccccc2)c2cc(Br)ccc2c(=O)n1Cc1ccc(S(C)(=O)=O)cc1 | 34
38 | Cc1nnc(-c2ccc(C)c(-c3ccc(C(=O)O)cc3)c2)o1 [GW608005] | 19
39 | COc1cc2nccc(Nc3ccc(OCc4ccc(NC(C)=O)cc4)cc3)c2cc1OC.Cl [GW440135] | 0
40 | Cc1nc(N(C)[C@H]2CN(C(=O)CC#N)CC[C@H]2C)c2cc[nH]c2n1 | 9
41 | Nc1nc(N)c2nc(-c3ccccc3)[nH]c2n1 [SKF-12778] | 3
42 | Cl.c1ccc(Cn2cnc3cc(Nc4ncnc5ccccc45)ccc32)cc1 [GW272142] | 0
43 | COC(=O)c1c(-c2ccccc2)c2cc(Br)ccc2c(=O)n1Cc1ccc(NC(=O)CCC(=O)O)cc1 | 8
44 | O=C(Nc1ccc2c(c1)OCO2)NC1CCN(c2ccnc(NCc3ccc(F)cc3)n2)CC1 [GSK1379859] | 79
45 | Cc1ccccc1COc1cc(-n2cnc3cc(Cl)ccc32)sc1C(N)=O [GW813349] | 0
46 | Nc1n[nH]c2ncc(-c3ccccc3)cc12 [SB-517081] | 17
47 | COc1ccc(-c2coc3ccc(-c4nnc(SCc5cccc(C#N)c5)o4)cc23)cc1 | 36
48 | Cc1cccc(-c2nc(Nc3ccc4c(cnn4C)c3)c3ccccc3n2)n1 [GW876731] | 29
49 | CN(C)c1cc(-c2ccc3c(N)n[nH]c3c2)nc(N)n1 [GSK2219329] | 16
50 | COc1cc2ncn(-c3cc(OCCCc4ccccc4)c(C(N)=O)s3)c2cc1OC [GSK205189] | 4
51 | CCC(=O)c1c(-c2ccccc2)c2cc(Cl)ccc2c(=O)n1Cc1cc(S(C)(=O)=O)n(CCC(C)(C)O)n1 | 2
52 | COc1cccc(C2=C(Nc3cccc(C(=O)O)c3)C(=O)NC2=O)c1 [SB-390770] | 33
53 | CCc1nc(-c2cccc(C)c2)c(-c2ccncc2)s1 | 0
54 | CCC(=O)c1c(-c2ccccc2)c2cc(Cl)ccc2c(=O)n1Cc1cc(C(=O)NC2CC2)n(C)n1 | 32

Row | SMILES | %Inh [%]
55 | CCS(=O)(=O)c1ccc(OC)c(Nc2ncc(-c3ccc(F)cc3)o2)c1.Cl [GW591947] | 80
56 | COc1cccc(C2=C(N(C)c3ccccc3)C(=O)NC2=O)c1 [SB-334865] | 24
57 | CCCC(=O)Nc1n[nH]c2ncc(-c3cccc4ccccc34)cc12 [SB-642057] | 22
58 | C[C@@H]1CC[C@H](C(=O)NC2CCCCC2)CN1c1cc(-c2ccc3c(N)n[nH]c3c2)nc(N)n1 [GSK2291363] | 25
59 | COc1cc(Nc2nccc(N3CCC(NC(=O)C(C)c4ccc(Cl)cc4)C3)n2)cc(OC)c1OC (stereo not drawn) [GSK1379757] | 17
60 | O=C(Nc1n[nH]c2nc(-c3ccccc3)c(Cl)cc12)C1CC1 [SB-734909] | 3
61 | CN1C(=O)C(Nc2ccccc2)=C(c2ccccc2)C1=O [SB-300079] | 0
62 | CCn1c(-c2nonc2N)nc2ccccc21 [SB-693162/GW549034] | 0
63 | Nc1nc(-c2ccccc2F)c(-c2ccnc3ccccc23)s1 [GW560459] | 23
64 | Cc1ccc(Oc2ccc(Nc3ncnc4cc[nH]c34)cc2C)cn1 | 25
65 | O=C(NCc1cccs1)c1cc(C(=O)c2c(Cl)cccc2Cl)c[nH]1 [GW823670] | 0
66 | COc1ccc(-c2cc3c(C)nc(N)nc3n([C@H]3CC[C@H](O)CC3)c2=O)cn1 | 0
67 | COc1cc2ncn(-c3cc(OCc4ccncc4Br)c(C(N)=O)s3)c2cc1OC [GW854278] | 2
68 | Cc1cc(Nc2nc(-c3cccc(C)n3)nc3ccccc23)ccn1 [GW872411] | 0
69 | COc1ccc(CNC(=O)NC2CCN(c3ccnc(Nc4ccc(F)cc4)n3)C2)cc1 (stereo not drawn) [GSK1379706] | 30
70 | COc1cc(Nc2nccc(N3CCC(NC(=O)C4COc5ccccc5O4)C3)n2)cc(OC)c1OC (stereo not drawn) [GSK1379761] | 44
71 | COc1cccc(-n2cnc3c(N)ncnc32)c1 [SKF-97416] | 10
72 | CCC(=O)c1c(-c2ccccc2)c2cc(Cl)ccc2c(=O)n1Cc1cc(S(C)(=O)=O)n(CC(F)F)n1 | 14
